This is a sample that favours compounds with a hit; in the whole collection about 8.1% have one here.
RORgamma inh: blocks mouse ROR gamma transcriptional activity; P51450; Drosophila S2 Gal4-RORgamma UAS-luciferase reporter, 20 h; Potency, µM (doses to about 53.6 µM), for inactives: top-dose activity change, negative = inhibition, actives largely listed as inhibitors; actives 5.4% (n = 310,000); AID 2551; also: % is scaled to controls: 0 for no effect and ±100 for the full control effect; nearly all actives have a fitted effect of over 60% in size
Target sequence (P51450 whole entry, looked up, the tested form may be a part): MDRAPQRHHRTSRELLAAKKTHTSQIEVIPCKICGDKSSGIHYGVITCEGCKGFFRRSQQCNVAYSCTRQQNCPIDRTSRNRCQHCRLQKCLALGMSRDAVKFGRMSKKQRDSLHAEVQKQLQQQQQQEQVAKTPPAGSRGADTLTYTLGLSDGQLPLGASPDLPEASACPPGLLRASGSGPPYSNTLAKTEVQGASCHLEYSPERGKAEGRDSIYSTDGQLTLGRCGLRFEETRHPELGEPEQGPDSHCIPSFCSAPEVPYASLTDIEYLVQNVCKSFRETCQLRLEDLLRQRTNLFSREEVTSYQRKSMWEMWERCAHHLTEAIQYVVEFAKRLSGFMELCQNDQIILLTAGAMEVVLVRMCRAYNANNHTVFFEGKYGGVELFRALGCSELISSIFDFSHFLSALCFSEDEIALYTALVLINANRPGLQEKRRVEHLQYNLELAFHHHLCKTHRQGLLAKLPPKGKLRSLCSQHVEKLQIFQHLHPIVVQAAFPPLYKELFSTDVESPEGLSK
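Luminescence from a UAS-regulated Photinus luciferase reporter in stably transfected Drosophila Schneider cells is measured; decreased signal marks ROR gamma inhibition. Fusion expression is induced by 700 uM copper sulfate for 20 hr.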
PINK1 modulator: modulators of PINK1 expression | Potency, µM (doses to about 76.6 µM), inactives show at the highest dose activation (PINK1 increase), usual class: activators | PINK1 immunofluorescence, high-content cytometry, 24 h | actives 0.2% (n = 410,000); active = well fitted activation curve with a large enough effect; inconclusive = small, poorly fitted or top-dose-only effect; cell line not stated here; also: % of control where 0% means no effect; nearly all actives have a fitted effect of over 65% in size
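PINK1 protein, normally rapidly degraded, was detected by immunofluorescence after 24 hour compound treatment of a stable cell line. Titration data (5 concentrations) came from laser-scanning cytometry, with CCCP-treated wells as controls.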
ClpP mod: qHTS Assay for Activators of ClpP; ATP-dependent Clp protease proteolytic subunit (Bacillus subtilis (strain 168)), P80244; purified B. subtilis ClpP, FRET peptide cleavage, 20 min; Potency, µM (doses to about 57.5 µM), for inactives: at the highest dose activity change, negative = active; actives 1.9% (n = 340,000); AID 651965, 2013; active = well fitted falling curve with a large enough effect; inconclusive = small, poorly fitted or top-dose-only effect; inactive = no such curve, though single readings can be large or run the other way; also: the source files actives as falling curves though it sought activators and does not explain the sign; nearly all actives have a fitted effect of over 65% in size
Target sequence (P80244 whole entry, looked up): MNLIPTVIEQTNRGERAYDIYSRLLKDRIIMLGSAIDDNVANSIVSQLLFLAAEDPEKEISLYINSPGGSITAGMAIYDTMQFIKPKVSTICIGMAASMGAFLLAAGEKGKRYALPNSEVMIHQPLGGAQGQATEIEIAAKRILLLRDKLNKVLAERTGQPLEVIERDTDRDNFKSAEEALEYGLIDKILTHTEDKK
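Purified B. subtilis ClpP, 10 microg/mL final in Tris/HCl pH8 with KCl, BSA, glycerol and Tween-20, cleaved an Abz/nitrotyrosine-quenched decapeptide. Fluorescence (ex 320, em 430) was read at 0 and 20 min at room temperature. Delta was normalized to 5.8 microM ADEP and DMSO/no-enzyme controls.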
VP16 counter: inhibits Gal4-VP16 luciferase reporter, ROR gamma counter-screen. actives 3.5% (n = 310,000). Drosophila S2 Gal4-VP16 UAS-luciferase, luminescence, 20 h. Potency, µM (highest dose often 53.6 µM), for inactives: at the top dose activity, negative = inhibition, actives largely listed as inhibitors;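 also: Gal4-VP16 expression switched on by copper sulfate through the metallothionein promoter; % is scaled to controls: 0 for no effect and ±100 for the full control effect; nearly all actives have a fitted effect of over 50% in size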
Epigenetic derep: regulators of epigenetic silencing causing reporter derepression in mouse cells; murine LDR cells, GFP reporter derepression, 30 h; Potency, µM (highest dose often 53.9 µM), without a hit: top-dose GFP activation, usual class: activators; actives 0.2% (n = 280,000); also: % of control where 0% means no effect; nearly all actives have a fitted effect of over 60% in size
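Derepression of a silenced CMV-GFP reporter in murine LDR cells is scored by enumerating GFP-positive cells with a laser-scanning microplate cytometer after 30 hours of treatment at 37 C.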
Sfp inh: blocks B. subtilis Sfp PPTase activity; Q9F4F7; Biochemical Sfp PPTase activity, qHTS; Potency, µM, for inactives: largest response in the series, negative = inhibition, usual class: inhibitors; actives 3.5% (n = 310,000); AID 1490;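 also: the enzyme is Sfp with the accession as filed and its product quenches rhodamine fluorescence; 0% = enzyme reaction without inhibitor and -100% = no enzyme wells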
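Fluorescence-quenching assay with 15 nM Sfp, 5 uM rhodamine-CoA and 12.5 uM BHQ-2-labelled ybbR peptide in pH 7.6 Hepes/MgCl2 buffer. Enzyme was pre-incubated with compound for 15 min at room temperature. Rate was taken from the 30-min fluorescence change (525/598 nm).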
Numbers without * were called inactive; ? = inconclusive; . = not tested or not shown; [ ] = dose if it differs, or a comment. Unless noted, calls follow the shape of the dose curve; as a rule, active = well fitted curve in the direction sought with a large enough effect; inconclusive = small, poorly fitted or top-dose-only effect, or another doubt; inactive = no such curve, though single readings can be large; an effect the other way counts as inactive or inconclusive. Potency is read from the fitted curve at half-maximal effect.

SMILES | RORgamma inh | PINK1 modulator | ClpP mod | VP16 counter | Epigenetic derep | Sfp inh
CCCCNC(=S)N1CCN(Cc2ccc3c(c2)OCO3)CC1 | 37% | 0% | . | 4% | -8% | 14µM*
CN(Cc1ccccc1)c1ccc(/C=C/c2nc3ccccc3s2)cc1 | . | ? | 0% | . | . | .
Cn1c(CCCNC(=O)c2ccccc2)nc2ccccc21 | 1% | 2% | 0% | 3% | 6% | 2%
CCN(c1ccccc1)S(=O)(=O)c1cccc(C(=O)N2CCN(S(=O)(=O)c3ccccc3)CC2)c1 | 0% | 1% | 28µM* | -11% | . | 19%
CCOc1cccc(CNc2ccc(O)cc2)c1OCc1ccc(Cl)cc1 | ? | ? | -1% | ? | ? | 45µM*
Cc1cc(/C=C2\SC(=S)NC2=O)c(C)n1-c1ccc(O)cc1 | 21% | 1% | 1% | -21% | 6% | 45µM*
COCCNC(=S)NCCCNc1nc2cc3c(cc2cc1C#N)OCO3 | ? | 6%[38.3 µM] | 14µM* | 6%[0.365 µM] | -8% | 14µM*
COc1ccc(-c2cnnn2-c2ccc(NC(=O)c3c(F)cccc3F)cc2)cc1 | . | 2% | 0% | . | 0% | .
O=C1C[C@@H](O)[C@@H](O)[C@H]2[C@@H]3C(=O)N(C4CCCCC4)C(=O)[C@@H]3CC[C@H]12 | 0%[10 µM] | . | . | -2%[10 µM] | 1%[10.1 µM] | 18%
FC(F)(F)c1cccc(N2CCN(C(=S)NC3CCCCC3)CC2)c1 | 16µM* | 32µM* | 0% | ? | -1% | 5%
O=C(Nc1ccccc1)c1sc(N2CCOCC2)nc1-c1ccccc1 | ? | -2% | 1% | 5% | 2% | 0%
Cc1ccc(NC(=S)NCc2ccccc2)c(C)c1 | 5µM* | 1% | 0% | 7.1µM* | . | 14%
Cc1cccc(/C(N)=N/OC(=O)Cc2cccc3ccccc23)c1 | -20% | 7% | . | -8% | -2% | 18%
COc1cccc(NC(=O)CCNS(=O)(=O)c2ccc3c(c2)CCCC(=O)N3)c1 | . | -1% | -2% | . | 0% | .
CCOC(=O)c1ccc(N2CSC3=C(C#N)C(c4ccc(OC)cc4OC)CC(=O)N3C2)cc1 (stereo unspecified) | ? | 0% | -6% | 5% | 1% | 20µM*
Cc1csc2nc(-c3ccc(NS(=O)(=O)c4cccc(F)c4)cc3)cn12 | . | -4% | 2% | . | 4% | .
O=C(NC(=S)Nc1ccc2c(c1)OCCO2)c1ccco1 | ? | 0% | . | ? | 0% | 2%
Cc1ccc(NC(=O)c2oc3ccc(S(=O)(=O)N4CCCCC4)cc3c2C)c(C)c1 | . | 1% | 7% | . | 4% | .
CC[C@H](C)[C@H](NC(=O)[C@H](CCC(=O)O)NC(=O)[C@H](CO)NC(=O)[C@@H](NC(=O)[C@@H](N)CO)C(C)C)C(=O)N[C@@H](CCC(N)=O)C(=O)N[C@@H](CC(C)C)C(=O)N[C@@H](CCSC)C(=O)N[C@@H](Cc1cnc[nH]1)C(=O)N[C@@H](CC(N)=O)C(=O)N[C@@H](CC(C)C)C(=O)NCC(=O)N[C@@H](CCCCN)C(=O)N[C@@H](Cc1cnc[nH]1)C(=O)N[C@@H](CC(C)C)C(=O)N[C@@H](CC(N)=O)C(=O)N[C@@H](CO)C(=O)N[C@@H](CCSC)C(=O)N[C@@H](CCC(=O)O)C(=O)N[C@@H](CCCNC(=N)N)C(=O)N[C@H](C(=O)N[C@@H](CCC(=O)O)C(=O)N[C@@H](Cc1c[nH]c2ccccc12)C(=O)N[C@@H](CC(C)C)C(=O)N[C@@H](CCCNC(=N)N)C(=O)N[C@@H](CCCCN)C(=O)N[C@@H](CCCCN)C(=O)N[C@@H](CC(C)C)C(=O)N[C@@H](CCC(N)=O)C(=O)N[C@@H](CC(=O)O)C(=O)N[C@H](C(=O)N[C@@H](Cc1cnc[nH]1)C(=O)N[C@@H](CC(N)=O)C(=O)N[C@@H](Cc1ccccc1)C(=O)N[C@H](C(=O)N[C@@H](C)C(=O)N[C@@H](CC(C)C)C(=O)NCC(=O)O)C(C)C)C(C)C)C(C)C | -2% | . | . | 3% | . | ?
CCOC(=O)[C@@H]1[C@H]2COc3cc(OC)ccc3[C@@H]2N2C(=O)N(c3cccc(Cl)c3)C(=O)[C@@]12C | 11µM* | 2% | -1% | 5% | . | 2%
COc1ccc(-c2cnc(C)o2)cc1S(=O)(=O)Nc1ccc(C)c(N(C)C)c1 | . | 1% | -2% | . | 1% | .
COc1ccc(/C=N/Nc2nc(Nc3ccccc3)nc(N3CCCCC3)n2)c(OC)c1 | 3.2µM* | 0% | -8% | 11µM* | -6% | 11%
CCOc1ccc(N2CC(c3nc(-c4cc(OC)c(OC)c(OC)c4)no3)CC2=O)cc1 (stereo unspecified) | . | 1% | 0% | . | 1% | .
N/C(=N\NC(=O)c1sccc1OCc1ccc(Cl)cc1Cl)c1ccccn1 | 2.2µM* | -3% | . | 5.6µM* | ? | 6%
CCc1ccc(-n2nc(C)c3c(C(=O)Nc4ccc(Cl)cc4)cc(C)nc32)cc1 | . | 0% | 1% | . | 0% | .
SMILES | RORgamma inh | PINK1 modulator | ClpP mod | VP16 counter | Epigenetic derep | Sfp inh
COc1ccc(-c2cc3nc(C)c(CCC(=O)Nc4cccc(C(F)(F)F)c4)c(C)n3n2)c(OC)c1 | . | 2% | 2% | . | -1% | .
COc1ccc(OC)c(NC(=O)c2ccc3c(c2)c(C)c(C)n3Cc2ccc(F)cc2)c1 | . | 0% | 22µM* | . | 4% | .
Cc1nc2nncn2c(Nc2ccc(F)cc2)c1C | . | 0% | 0% | . | 0% | .
CCOC(=O)c1cnc(-n2nc(C)cc2C)nc1NNc1cc(-c2ccccc2)nc(C)n1 | 0.089µM* | . | . | 0.1µM* | 0% | 18%
Cc1cccc(/C(N)=N/OC(=O)c2ccncc2)c1 | 7.1µM* | 0% | 2% | ? | . | -7%
Cn1nnc(NC(=S)NC(=O)c2cccs2)n1 | 8.9µM* | 1% | 35% | 13µM* | 0% | -71%
COc1ccc2[nH]c3c4c(ccc3c2c1)C(=O)C=CC4=O | 6.3µM* | -3% | 0% | 8.9µM* | 2% | 6.3µM*
NC1=NN=C(N2N=C(c3ccc(Br)cc3)CC2(O)C(F)(F)F)n2ncnc2C1 (stereo unspecified) | ? | 1% | -1% | 18µM* | -1% | 22%
CS(=O)(=O)N1CCc2cc(S(=O)(=O)Nc3ccc4c(c3)OCCO4)ccc21 | ? | 0%[38.3 µM] | 0% | 18µM* | 0% | 6%
COc1ccc(C2Nc3ccccc3-c3nnc(SC)nc3O2)cc1C (stereo unspecified) | . | 2% | -2% | . | 0% | .
CCN(CC)S(=O)(=O)c1ccc2c(c1)N(CC(=O)N1CCN(c3cccc(C(F)(F)F)c3)CC1)C(=O)CO2 | . | 0% | -4% | . | 0% | .
CCOc1ccc(/C=N/Nc2nc(N3CCCC3)nc(N3CCCC3)n2)cc1OC | 13µM* | -2%[38.3 µM] | -5% | ? | 0% | -9%
COc1ccc(-c2nc3cnc(N(C)C)nc3n(C)c2=O)cc1 | 2% | 0% | . | 20% | . | 14%
CCOc1ccc(Sc2cc(C(=O)NCc3ccccc3Cl)c3ccccc3n2)cc1 | . | 9% | -14% | . | 6% | .
Clc1ccc(Cn2c(/C=C/c3ccco3)nc3ccccc32)cc1 | ? | 30% | 35µM* | ? | 0% | 40µM*
COc1ccc(CCNC(=O)CCc2c(C)nc3c(c(C)nn3-c3ccc(C)cc3)c2C)c(OC)c1 | . | 1% | ? | . | 13% | .
N#C/C(=C\c1ccc(-c2ccc(F)cc2)o1)C(=O)Nc1nc(-c2cccs2)cs1 | 21% | 18% | 2% | 1% | 0% | -8%
CCOc1ccccc1Nc1nnc(SCc2nnc(-c3cc(OC)c(OC)c(OC)c3)o2)s1 | 30% | 0% | 32µM* | ? | 0% | 12%

Bioassay records as filed in PubChem BioAssay.
